Experimental data from PubChem BioAssay (EPA / NIEHS).
Where “and” joins values, the source holds several entries; their conditions need not be identical. Identical values can stand only once. Inconclusive results are not listed. Calls of active or inactive are those of the source. The calls were made as follows, unless noted: active = hit-call score of the fitted dose curve at least 0.9, where 1 is the maximum; inconclusive = response in the unintended direction; inactive = score below 0.9.

Assays:
[1] = read-out: UDP glucuronosyltransferase (UGT1A1), UGT1A1 (gene 54658); assay: LTEA_HepaRG_UGT1A1: Life Technologies and Expression Analysis (LTEA) Assay for UDP glucuronosyltransferase (UGT1A1) using HepaRG (AID 2283538; active = hit-call score of the fitted dose curve at least 0.9, where 1 is the maximum; inactive = score below 0.9); conditions: mRNA level, 48 h; actives raise or lower the signal
Summary of the method: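 HepaRG, 48 h chemical exposure (top 100 uM, half-log 8-pt, 0.5% DMSO vehicle), duplicate wells; qRT-PCR (TaqMan, Fluidigm array) for UGT1A1 mRNA, housekeeping-normalized; bidirectional curve fit vs DMSO baseline.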

[2] = read-out: UDP glucuronosyltransferase (UGT1A6), UGT1A6 (gene 54578); assay: LTEA_HepaRG_UGT1A6: Life Technologies and Expression Analysis (LTEA) Assay for UDP glucuronosyltransferase (UGT1A6) using HepaRG (AID 2283539; active = hit-call score of the fitted dose curve at least 0.9, where 1 is the maximum; inactive = score below 0.9); conditions: mRNA level, 48 h; actives raise or lower the signal
Summary of the method: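 qRT-PCR readout of UGT1A6 mRNA (normalized to ACTB/GAPDH/POLR2A) in differentiated HepaRG cells after 48 h chemical exposure; 8 concentrations, top 100 uM, half-log steps, 0.5% DMSO. Bidirectional curve fit relative to DMSO baseline.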

[3] = read-out: X-box binding protein 1 (XBP1), XBP1 (gene 7494); assay: LTEA_HepaRG_XBP1: Life Technologies and Expression Analysis (LTEA) Assay for X-box binding protein 1 (XBP1) using HepaRG (AID 2283540; active = hit-call score of the fitted dose curve at least 0.9, where 1 is the maximum; inactive = score below 0.9); conditions: mRNA level, 48 h; actives raise or lower the signal
Summary of the method: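 HepaRG, 48 h exposure, 8-pt half-log CRC top 100 uM, 0.5% DMSO vehicle, duplicates. Readout: TaqMan qRT-PCR of XBP1 mRNA, housekeeping-normalised (ACTB/GAPDH/POLR2A); bidirectional fit vs DMSO baseline.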

[4] = LTEA_HepaRG_LDH_cytotoxicity: Cytotoxicity Assessment in the Life Technologies and Expression Analysis (LTEA) Assay (AID 2283563);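 as to AC50: LDH activity released into spent culture medium as a marker of cell death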
Summary of the method: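 HepaRG (human liver line), 48 h exposure, 8-pt half-log series from 100 uM, 0.5% DMSO vehicle, duplicates. Read-out: LDH in spent medium. Positive-direction fit vs DMSO baseline.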

[5] = ATG_XTT_Cytotoxicity: Cytotoxicity Assessment in the Attagene TRANS-FACTORIAL HepG2 Assay (AID 2283584)
Summary of the method: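 XTT readout of cell number in transfected HepG2 cells, 24 h post-dosing; DMSO serves as negative control and baseline, with activity taken as loss of viability signal.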

[6] = TOX21_p53_BLA_p2_viability: Viability Assessment in the Tox21 HCT-116 p53 Agonism Beta-lactamase Assay, Phase 2 (AID 2283591);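 also: actives lower the ATP signal meaning cytotoxicity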
Summary of the method: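 HCT116 p53-bla cells, 4000/well, dosed after 5 h plating (217-fold dilution of DMSO stocks) and incubated 16 h at 37C. Viability taken as cellular ATP by CellTiter-Glo luminescence after 30 min RT; signal loss marks cytotoxicity.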

[7] = biological target: Cellular tumor antigen p53 (Homo sapiens) (UniProt P04637); assay: TOX21_p53_BLA_p2_ratio: Tox21 HCT-116 p53 Agonism Beta-lactamase Assay, Ratio, Phase 2 (AID 2283592)
Sequence of Cellular tumor antigen p53 (Homo sapiens) (P04637 whole entry, looked up): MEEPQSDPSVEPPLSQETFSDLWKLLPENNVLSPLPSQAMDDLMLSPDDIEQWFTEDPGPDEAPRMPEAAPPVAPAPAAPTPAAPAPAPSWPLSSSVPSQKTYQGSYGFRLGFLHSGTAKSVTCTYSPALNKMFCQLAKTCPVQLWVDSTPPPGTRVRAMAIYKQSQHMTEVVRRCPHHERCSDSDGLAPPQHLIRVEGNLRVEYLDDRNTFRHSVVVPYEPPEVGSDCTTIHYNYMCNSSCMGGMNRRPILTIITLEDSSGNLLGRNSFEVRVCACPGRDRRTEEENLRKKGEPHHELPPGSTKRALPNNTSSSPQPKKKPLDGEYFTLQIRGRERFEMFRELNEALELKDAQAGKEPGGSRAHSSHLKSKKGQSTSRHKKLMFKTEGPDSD
Summary of the method: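 Readout: blue/green (460/530 nm) FRET emission ratio after 2 h CCF4-AM loading at room temperature, excitation 405 nm. HCT116 p53 bla cells, 16 h compound exposure at 37C, 5% CO2; agonist direction fitted against DMSO baseline.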

[8] = biological target: Cellular tumor antigen p53 (Homo sapiens) (UniProt P04637); assay: TOX21_p53_BLA_p3_ratio: Tox21 HCT-116 p53 Agonism Beta-lactamase Assay, Ratio, Phase 3 (AID 2283596)
Summary of the method: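 Cells were seeded at 4000/well, rested 5 h at 37C, then dosed with DMSO compound solutions (217-fold dilution) for 16 h. CCF4-AM substrate was loaded for 2 h at room temperature, and the 460/530 nm emission ratio was fitted for gain of signal versus DMSO.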

[9] = TOX21_p53_BLA_p4_viability: Viability Assessment in the Tox21 HCT-116 p53 Agonism Beta-lactamase Assay, Phase 4 (AID 2283597);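 also: hits lower the luminescence signal meaning cytotoxicity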
Summary of the method: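 ATP content by CellTiter-Glo luminescence, 30 min RT, read after the beta-lactamase ratio step. Cells: HCT116, 4000/well, compound added after 5 h, exposure 16 h at 37C. Signal loss = reduced viability.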

[10] = biological target: Cellular tumor antigen p53 (Homo sapiens) (UniProt P04637); assay: TOX21_p53_BLA_p5_ratio: Tox21 HCT-116 p53 Agonism Beta-lactamase Assay, Ratio, Phase 5 (AID 2283599)
Summary of the method: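 HCT-116 p53-bla cells (4000/well) plated 5 h, dosed with compound (217-fold DMSO dilution) for 16 h at 37 C; CCF4-AM substrate 2 h at room temperature. Activity is the 460/530 nm emission ratio (405 nm excitation), fitted in gain-of-signal direction versus DMSO.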

[11] = TOX21_p53_BLA_p5_viability: Viability Assessment in the Tox21 HCT-116 p53 Agonism Beta-lactamase Assay, Phase 5 (AID 2283600)
Summary of the method: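 ATP luminescence (CellTiter-Glo, 30 min, RT) served as the viability read-out, with loss of signal indicating cytotoxicity. Compounds in DMSO were pinned at a 217-fold dilution onto 4000 cells/well and incubated 16 h, 37C.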

[12] = biological target: Cellular tumor antigen p53 (Homo sapiens) (UniProt P04637); assay: TOX21_p53_BLA_p4_ratio: Tox21 HCT-116 p53 Agonism Beta-lactamase Assay, Ratio, Phase 4 (AID 2283601)
Summary of the method: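 HCT-116 p53 beta-lactamase reporter cells (4000/well) preincubated 5 h, then compound (217-fold dilution of DMSO stock) for 16 h at 37C. CCF4-AM substrate added 2 h at room temperature; 460/530 nm emission ratio fitted upward versus DMSO.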

[13] = Tanguay_ZF_120hpf_MORT_legacy: (Legacy) Oregon State University Tanguay Lab 120 Hour Post-fertilization zebrafish Assay for Mortality (AID 2283633);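 as to AC50: fitted as increase in binary mortality versus DMSO negative control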
Summary of the method: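 Brightfield scoring of embryo death (binary) at 24 and 120 hpf; static exposure 6–120 hpf, 28C, sealed and foil-covered. Pronase-dechorionated 5D wild-type larvae, single embryo per well. DMSO 0.64% v/v; trimethyltin chloride 5uM positive control.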

[14] = Tanguay_ZF_120hpf_YSE_legacy: (Legacy) Oregon State University Tanguay Lab 120 Hour Post-fertilization zebrafish Assay for Yolk Sac Edema (AID 2283634)
Summary of the method: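 Binary brightfield scoring of yolk sac edema at 120 hpf; DMSO baseline, gain-of-signal fitting. Dechorionated 5D larvae, one per well, static exposure 6–120 hpf, 28C, 0.64% DMSO. Dead embryos not scored.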

[15] = Tanguay_ZF_120hpf_AXIS_legacy: (Legacy) Oregon State University Tanguay Lab 120 Hour Post-fertilization zebrafish Assay for Body Axis Malformation (AID 2283635)
Summary of the method: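 Embryos: 5D wild-type, pronase-dechorionated 4 hpf; static exposure 6–120 hpf, 28C, sealed, dark, 1 embryo/well, 0.64% DMSO. 120 hpf axis malformation scored present/absent; dead embryos excluded. Analysed as gain of signal vs DMSO.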

[16] = Tanguay_ZF_120hpf_EYE_legacy: (Legacy) Oregon State University Tanguay Lab 120 Hour Post-fertilization zebrafish Assay for Eye Malformation (AID 2283636);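 also: binary presence or absence of eye malformation scored by brightfield in 120 hpf larvae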
Summary of the method: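 5D wild-type embryos, pronase-dechorionated at 4 hpf; static exposure 6–120 hpf, 28C, dark; DMSO 0.64% final; 5uM trimethyltin chloride positive control. Binary eye-defect scoring at 120 hpf; dead embryos not scored.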

[17] = Tanguay_ZF_120hpf_SNOU_legacy: (Legacy) Oregon State University Tanguay Lab 120 Hour Post-fertilization zebrafish Assay for Snout Malformation (AID 2283637)
Summary of the method: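 Binary brightfield scoring of snout malformation at 120 hpf. Dechorionated 5D wild-type embryos, one per well, static exposure from 6 hpf at 28C, sealed and dark; final DMSO 0.64% (vol/vol), DMSO as baseline; 5uM trimethyltin chloride positive control.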

[18] = Tanguay_ZF_120hpf_JAW_legacy: (Legacy) Oregon State University Tanguay Lab 120 Hour Post-fertilization zebrafish Assay for Jaw Malformation (AID 2283638)
Summary of the method: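 Binary jaw-malformation calls at 120 hpf by brightfield imaging; DMSO (0.64% v/v) = baseline. Embryos: 5D wild-type, pronase-dechorionated, one per well from 6 hpf, static exposure, 28C, sealed, dark.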

[19] = Tanguay_ZF_120hpf_PE_legacy: (Legacy) Oregon State University Tanguay Lab 120 Hour Post-fertilization zebrafish Assay for Pericardial Edema (AID 2283640)
Summary of the method: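 Static waterborne exposure, 5D wild-type embryos, 28C, to 120 hpf; final DMSO 0.64% (vol/vol). Binary PE call at 120 hpf by brightfield; fitted upward vs DMSO baseline. 5uM trimethyltin chloride as positive control.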

[20] = Tanguay_ZF_120hpf_OTIC_legacy: (Legacy) Oregon State University Tanguay Lab 120 Hour Post-fertilization zebrafish Assay for Otic Vesicle Malformation (AID 2283639)
Summary of the method: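 Brightfield scoring at 120 hpf, binary present/absent; DMSO negative control, 5uM trimethyltin chloride positive control. Static exposure at 28C, final DMSO 0.64% (vol/vol). Dead embryos not scored for malformation.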

Measured: AC50

CCCCC(CC)COC(=O)c1ccccc1C(=O)O (stereo not drawn)
active: [1] 64.9 µM
not listed: [20]
inactive: all other assays above

O=C(c1ccccc1)C1CCCCC1
not listed: [6] | [7] | [8] | [9] | [10] | [11] | [12]
inactive: all other assays above

S=C(S)NCCNC(=S)S.[Mn+2].[S-]C([S-])=NCCN=C([S-])[S-].[Zn+2]
inactive: [5] | [13] | [14] | [15] | [16] | [17] | [18] | [20] | [19]
active: [1] 1.25 µM and 1.46 µM and 1.2 µM | [2] 2.12 µM and 1.74 µM | [3] 908 nM and 953 nM | [4] 1.58 µM and 1.57 µM and 1.84 µM

CC(=O)[C@H]1CC[C@H]2[C@@H]3CCC4=CC(=O)CC[C@]4(C)[C@H]3CC[C@]12C
active: [1] 37.9 µM | [2] 63.7 µM | [4] 35.8 µM
inactive: all other assays above

C#CCOC(=O)[C@@H](C)Oc1ccc(Oc2ncc(Cl)cc2F)cc1
active: [1] 20.2 µM
not listed: [5]
inactive: all other assays above

N#CSCSc1nc2ccccc2s1
active: [4] 75 µM | [13] 0.539 µM
not listed: [6] | [7] | [8] | [9] | [10] | [11] | [12]
inactive: all other assays above

CCCCC(CC)CN1C(=O)C2C3C=CC(C3)C2C1=O (stereo not drawn)
active: [1] 88.5 µM | [9] 73.3 µM
not listed: [8]
inactive: all other assays above

COc1nc(C)nc(NC(=O)NS(=O)(=O)c2ccccc2OCCCl)n1
inactive: [5]

C=CCOC(Cn1ccnc1)c1ccc(Cl)cc1Cl (stereo not drawn)
inactive: [5]
